CYP2C9 inh: blockers of cytochrome P450 2C9 activity – biochemical, luminescence, ADME assay, primary screen. P11712. CYP2C9 Supersomes, luciferin-H conversion. inhibition, % at 5 µM. 20% of 96,000 active. AID 777, 2007;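 active means blocking of liver enzyme CYP2C9 beyond about 50% at 5 µM, limit read from the data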
Target sequence (P11712 whole entry, looked up): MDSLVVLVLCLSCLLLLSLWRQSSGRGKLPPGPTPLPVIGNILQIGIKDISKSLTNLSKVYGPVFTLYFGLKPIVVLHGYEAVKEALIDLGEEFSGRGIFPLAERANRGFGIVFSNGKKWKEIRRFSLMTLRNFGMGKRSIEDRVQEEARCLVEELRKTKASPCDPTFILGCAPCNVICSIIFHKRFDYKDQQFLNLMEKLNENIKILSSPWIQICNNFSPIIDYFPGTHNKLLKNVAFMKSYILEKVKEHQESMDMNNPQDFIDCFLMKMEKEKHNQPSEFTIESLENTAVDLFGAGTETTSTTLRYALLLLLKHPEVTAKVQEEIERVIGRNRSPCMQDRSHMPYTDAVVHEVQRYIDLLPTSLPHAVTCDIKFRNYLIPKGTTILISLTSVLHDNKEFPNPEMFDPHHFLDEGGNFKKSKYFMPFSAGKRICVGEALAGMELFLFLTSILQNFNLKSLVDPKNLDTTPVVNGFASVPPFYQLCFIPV
CYP2C19 act: human CYP2C19 activators, primary screen, biochemical, luminescence. AID 1025, 2008. 96,000 tested, under 10 active. activation factor at 5 µM. recombinant CYP2C19, luciferin-H EGE luminescence; stronger effect = higher value; 0 = fully inhibited enzyme, 1 = untreated enzyme. Cytochrome P450 2C19 (Homo sapiens), P33261;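 active means activation factor of at least 2 at 5 µM in the primary screen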
PostGolgi ctrl: growth inhibition of yeast control strain, primary screen, counter-screen for post-Golgi transport modulator project; efflux-deficient yeast background strain, growth absorbance A615, 16 h; inhibition, % at 10 µM; 5% of 98,000 active
CYP2C19 inhib: blockers of cytochrome P450 2C19 activity – biochemical, luminescence, ADME assay, primary screen; 21% of 96,000 active; P33261; inhibition, % at 5 µM; CYP2C19 Supersomes, luciferin-H EGE luminescence, 30 min;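 active means CYP2C19 inhibition above a set limit at 5 µM in the primary screen, cut at about 50% in these data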
CYP2C9 act: human CYP2C9 activators, primary screen, biochemical, luminescence. Cytochrome P450 2C9 (Homo sapiens), P11712. recombinant CYP2C9, luciferin-H conversion; stronger effect = higher value; factor 1 = untreated enzyme, 0 = blocked. activation factor at 5 µM. 1.4% of 96,000 active. AID 1024, 2008;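 active means activation factor of 2 or more for CYP2C9 at a 5 µM dose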
PostGolgi yeast: phenotypic screen on post-Golgi transport, primary screen; post-Golgi transport phenotypic cell assay; inhibition, % at 10 µM; 0.9% of 98,000 active; AID 739, 2007;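 further: yeast cells grown in 1536-well plates; yeast grown about 18 h at 30C before absorbance read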
A number is an active result; – = inactive; · = no result shown. Shown are actives, neighbours in structure and some others; about 32% of the full set was active somewhere. Unless noted, no stated cut-off is given here; in the data, active means inhibition above about 30%; inactive means the rest.

SMILES	CYP2C9 inh	CYP2C19 act	PostGolgi ctrl	CYP2C19 inhib	CYP2C9 act	PostGolgi yeast
NC(=O)c1ccc(-n2nnnc2SCC(=O)Nc2ccccc2-c2ccccc2)cc1	–	–	–	–	–	–
O=C(O)CCSc1nc2ccccc2s1	–	–	–	–	–	–
c1ccc(-c2csc(Nc3ccc4c(c3)OCCO4)n2)cc1	–	–	–	–	–	–
Cc1cn(C(=O)C(C)N2C(=O)c3ccccc3C2=O)c(C)n1 (stereo not given)	–	–	–	50.5	–	–
CCCSC(=O)N(CC)CC(=O)Nc1c(CC)cccc1CC	62	–	–	66	–	–
O=c1c(C=Nc2ccc(Oc3ccccc3)cc2)c[nH]n1-c1cccc(Cl)n1	–	–	–	–	–	–
CCc1nc(N2CCCC(C)C2)c2oc3ccccc3c2n1 (stereo not given)	–	–	47.5	–	–	–
O=C(CCCCCn1c(=S)[nH]c2cc3c(cc2c1=O)OCO3)N1CCN(Cc2ccccc2)CC1	70	–	–	–	–	–
O=S(=O)(Nc1nc2ccccc2nc1NCCO)c1cccc(Cl)c1	98.9	–	–	–	–	–
CC(Oc1ccc(-c2ccccc2)c(F)c1)c1ccn(S(=O)(=O)c2ccc(Cl)cc2)n1 (stereo not given)	68.1	–	–	–	–	–
CCOC(=O)Cc1csc(NC(=O)CSc2nnc(C)n2C)n1	–	–	–	–	–	–
O=C(c1ccccc1)C1C(=O)c2ccccc2C1=O	–	–	–	–	–	–
CC(=O)N1CCC(Nc2ccc(C)cc2)CC1	53.5	–	–	–	–	–
COC(=O)c1ccccc1NC(=O)Cn1cnc2ccc(S(=O)(=O)N3CCC(C)CC3)cc2c1=O	–	–	–	–	–	–
COc1ccccc1OC(=O)CN1C(=O)c2ccccc2C1=O	–	–	–	–	–	–
CCc1ccc(S(=O)(=O)NCCc2csc(-c3cccnc3)n2)s1	89	–	–	94	–	–
Cc1ccc(C)c(N2CCN(Cc3nnnn3C3CCCCC3)CC2)c1	–	–	38	56	–	–
Cc1ccc(C(=O)NCc2ccco2)cc1S(=O)(=O)Nc1cccc(C)c1C	–	–	–	–	–	–
CCN1CCN(CC(=O)c2c[nH]c3ccc(C)cc23)CC1	50.9	–	–	–	–	–
O=C(O)c1cccc(N2CCCCS2(=O)=O)c1	–	–	–	–	–	–
COC(=O)c1ccc(CON2C(=O)c3ccccc3C2=O)cc1	–	–	–	–	–	–
O=C1CC(N(Cc2ccco2)C(=O)Nc2ccc(F)cc2)C(=O)N1c1ccc(F)cc1 (stereo not given)	52	–	–	80	–	–
O=C(Nc1cc(C(F)(F)F)ccc1N1CCOCC1)c1cn2ccccc2n1	54	–	–	–	–	–
CCn1c2ccccc2c2cc(/C=N/n3cnnc3)ccc21	74	–	42	97	–	–
Cc1onc(-c2ccccc2Cl)c1C(=O)Nc1cccnc1	–	–	–	–	–	–
SMILES	CYP2C9 inh	CYP2C19 act	PostGolgi ctrl	CYP2C19 inhib	CYP2C9 act	PostGolgi yeast
CC1(C)CC(=O)c2cc(OCC(=O)NCCCN3CCN(c4ccc(F)cc4)CC3)ccc2O1	–	–	–	–	–	–
CCCn1nnc(NC(=O)C(c2ccccc2)c2ccccc2)n1	–	–	–	–	–	34
COc1ccc(CN2C(=O)c3cccnc3C2Nc2cc(Cl)c(OC)cc2OC)cc1 (stereo not given)	–	–	–	–	–	–
COc1ccc(/C=N/NC(=O)c2nn(-c3ccc(C)c(C)c3)c(=O)c3ccccc23)cc1	64	–	–	–	–	–
CCCNc1nc2c(c(=O)n(C)c(=O)n2C)n1Cc1ccc(F)cc1	–	–	–	–	–	–
Cc1ccc(OCC(=O)OCc2c(C)noc2C)cc1C	–	–	–	–	–	–
Cc1cc(Oc2ccc(C#N)cc2)nc(N2CCOCC2)n1	–	–	–	–	–	–
COc1ccc(S(=O)(=O)N2CCC(n3cnc4cc(C(F)(F)F)ccc43)CC2)cc1	–	–	41	74	–	–
CCOc1ccc(OCC)c(NC(=O)C2CCCN(c3ncccn3)C2)c1 (stereo not given)	–	–	–	60.3	–	–
CCOC(=O)C1=C(C)NC(=O)NC1c1ccc2c(c1)OCO2 (stereo not given)	–	–	–	–	–	–
c1cncc(-c2noc(C34CC5CC(CC(C5)C3)C4)n2)c1	–	–	–	83	–	–
CN(CCNC(=O)Cn1c(=O)sc2ccccc21)Cc1ccccc1	–	–	–	–	–	–
Cc1nn(C(C)(C)C)c(OC(=O)c2cccs2)c1Sc1ccccc1	65.1	–	–	–	–	–
COc1ccc(N2CCN(c3nc4c(c(=O)n(C)c(=O)n4C)n3CCCc3ccccc3)CC2)cc1	–	–	·	–	–	·
C/C(=N\OCC(=O)N/N=C/c1ccccc1)c1cccs1	–	–	–	82.1	–	–
c1cncc(-c2nc3ccccn3c2Nc2ccc3c(c2)OCCO3)c1	–	–	–	–	–	–
COc1ccc(-n2nc(C(=O)NCC(=O)NCC3CCCO3)c3ccccc3c2=O)c(OC)c1 (stereo not given)	–	–	–	–	–	–
CCOc1cc(S(=O)(=O)n2nc(C)cc2C)ccc1F	–	–	–	73	–	–
CN1CCN(C(=O)c2ccc3c(c2)N(Cc2ccc(Cl)cc2)C(=O)c2ccccc2S3=O)CC1 (stereo not given)	–	–	–	–	–	–
COc1ccc(Cl)cc1CN1CCN(c2nc(C)cc(C)c2C#N)CC1	79	–	–	92	–	–
CC1CN(C2CCN(C(=O)c3ccccc3Cl)CC2)CC(C)O1 (stereo not given)	–	–	–	–	–	–
O=C(OCC(=O)N1CCN(C(=O)c2ccco2)CC1)c1ccccc1OCc1ccccc1	87	–	–	64	–	–
C=CCc1ccc(OCCCCCN2CCOCC2)c(OC)c1	–	–	–	64	–	–
Cc1sc(NC(=O)c2ccco2)c(CN2CCN(c3ccccn3)CC2)c1C	89	–	–	65	–	–
COc1cccc(-c2nc(N3CCN(c4ccccc4)CC3)c3ccccc3n2)c1O	55	–	–	–	–	–
CCOc1ccc(-n2c(C)nc3c(cnn3-c3ccc(Cl)cc3)c2=O)cc1	–	–	–	–	–	–
COc1cccc2cc(C(=O)N3CCC(C)CC3)c(=O)oc12	–	–	–	–	2.9	–
CCOC(=O)C1CCN(C2CC(=O)N(c3cccc(Cl)c3)C2=O)CC1 (stereo not given)	–	–	–	–	–	–

From PubChem
